# Data reported in PubChem BioAssay (NCI).
# About 83,000 compounds went through this panel and 20% of them were active in at least one assay; those are over-represented in the sample as a whole.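 Assay: single dose, 48 h. Readout: percent growth (0 = no net growth; negative = cell death). Active: <10.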 Values without a mark were called inactive. Activity calls are given as the source filed them.
# Columns and labels:
# Assay in all cases: NCI-60 one-dose screen, 48 h (100 = growth as untreated, 0 = no growth, -100 = all killed)
# Conditions in all cases: 10 µM unless noted
# [1] = test system: HCT-15 colon
# [2] = test system: HT29 colon
# [3] = test system: SNB-75 CNS
# [4] = test system: SNB-19 CNS
# [5] = test system: U251 CNS
# [6] = test system: PC-3 prostate
# [7] = test system: SK-MEL-5 melanoma
# [8] = test system: UACC-62 melanoma
# [9] = test system: LOX IMVI melanoma
# [10] = test system: SK-MEL-28 melanoma
Structure (SMILES),growth [1],growth [2],growth [3],growth [4],growth [5],growth [6],growth [7],growth [8],growth [9],growth [10]
CC/C=C\C[C@H](O)C/C=C1/C(=O)C=C[C@@H]1C/C=C\CCCC(=O)OC(C)C,-33.5% (active),-49.7% (active),46%,9.75% (active),-89.8% (active),-0.368% (active),-94.7% (active),-41.7% (active),-82.3% (active),-41.3% (active)
O=C(/C=C/c1cc2ccccc2[nH]c1=O)/C=C/c1cc2ccccc2[nH]c1=O,48.2%,-39.2% (active),19.5%,44.5%,-9.57% (active),9.61% (active),-22.8% (active),13.5%,-65.4% (active),37.9%
COc1ccc(N(Cc2cc(OC)c(OC)c(OC)c2)C2OC(=O)c3ccccc32)cc1 (stereo not given),36.1%,5.34% (active),-6.32% (active),53.3%,19.4%,25.2%,18.2%,44.2%,46.2%,55.5%
O=C(CCCN1CCOCC1)Nc1ccc(Cn2nnc3c2C(=O)c2nnn(Cc4ccc(NC(=O)CCCN5CCOCC5)cc4)c2C3=O)cc1,95.8%,1.66% (active),-87.9% (active),59.5%,18.2%,55.5%,17.1%,51.5%,-5.71% (active),37.3%
C=C1CCC2C3(C)COC(C)(C)OC3CCC2(C)C1C/C=C1/C(=O)OCC1OC(C)=O (stereo not given),33.8%,18.4%,58%,110%,36.7%,56.4%,56.9%,41.9%,8.63% (active),69.6%
CC1(C)CC(=O)C(c2c(-c3ccccc3)[nH]c3[nH]c(=S)[nH]c(=O)c23)=C(O)C1,112%,106%,107%,93%,105%,83%,108%,92.4%,111%,110%
CC(=O)C1=C(O)C=C2Oc3c(C(=O)/C=C/c4ccccc4)c(O)c(C)c(O)c3[C@]2(C)C1=O,25.3%,32.6%,87.1%,21.6%,7.84% (active),24.2%,10.1%,32.9%,41.4%,43.1%
Cn1cc(-c2nc(-c3c[nH]c4ccccc34)cs2)c2cccnc21,30%,7.8% (active),-6.18% (active),51.6%,26.6%,32.5%,21.6%,51.4%,39.4%,52.4%
COc1ccc(CN(c2ccc(C)cc2)C2OC(=O)c3ccccc32)cc1OC (stereo not given),96.3%,97.9%,90.3%,96.5%,86.3%,90.6%,94.7%,94.9%,93.2%,108%
Oc1cc(O)c2c(=S)cc(-c3ccc(Cl)cc3)oc2c1,25.4%,92.8%,48.3%,17.5%,19.6%,28.4%,3.09% (active),22.6%,38.6%,40.5%
CC/C=C\C[C@H](O)C/C=C1/C(=O)C=C[C@@H]1C/C=C\CCCC(N)=O,-36.8% (active),-1.88% (active),69.3%,26.9%,0.507% (active),19.6%,-94.8% (active),-45.8% (active),-56.2% (active),-14.5% (active)
COc1ccc(C2Nc3ccccc3-n3cccc32)cc1 (stereo not given),92.9%,108%,105%,97.8%,98%,71.7%,93.1%,81.9%,97.3%,106%
c1ccc(-c2nc(N3CCOCC3)c3c4c(sc3n2)CCCCC4)nc1,59.5%,54.5%,45.9%,62.5%,59.9%,41.7%,23.4%,56.1%,83.2%,61.8%
CN(C)CC(=O)Nc1ccc(Cn2nnc3c2C(=O)c2nnn(Cc4ccc(NC(=O)CN(C)C)cc4)c2C3=O)cc1,1.94% (active),-52.5% (active),-92.8% (active),-75.1% (active),-82.1% (active),1.37% (active),-95% (active),-66.1% (active),-30.6% (active),-47.5% (active)
C/C(=C(/c1ccc(O)cc1)c1ccc(OCCN2CCCC2)cc1)c1ccccc1,34.6%,-10.7% (active),46.1%,73.5%,35.1%,48.1%,-65.8% (active),-29.3% (active),-50.2% (active),-40.8% (active)
O=C(CN1CCOCC1)Nc1ccc(Cn2nnc3c2C(=O)c2nnn(Cc4ccc(NC(=O)CN5CCOCC5)cc4)c2C3=O)cc1,70.8%,-37.3% (active),-87.4% (active),-15% (active),-92.1% (active),5.89% (active),-86.9% (active),-77.3% (active),-25.1% (active),-34.6% (active)
CCN(CC)CCCCNc1ccc(NCCCCN(CC)CC)c2c1C(=O)c1ccccc1C2=O,76.2%,-54.8% (active),142%,106%,85.5%,94.1%,106%,111%,-56.6% (active),116%
O=C(CCN1CCOCC1)Nc1ccc(Cn2nnc3c2C(=O)c2nnn(Cc4ccc(NC(=O)CCN5CCOCC5)cc4)c2C3=O)cc1,93.6%,1.57% (active),-86.7% (active),27.1%,-58.7% (active),17.7%,-72.9% (active),-17.3% (active),-21.9% (active),31.7%
C=C1CC[C@@H]2[C@](C)(COC(C)=O)[C@H](OC(C)=O)CC[C@@]2(C)[C@@H]1CC(Nc1ccc(S(=O)(=O)Nc2nc(C)cc(C)n2)cc1)C1=CCOC1=O (stereo not given in full),49.2%,46.2%,44.6%,100%,48.2%,65.2%,74.2%,32.9%,-60.6% (active),83.5%
CS(=O)(=O)c1c(Nc2ccccc2)n[nH]c1N,101%,97.3%,114%,91.1%,105%,82.5%,101%,92.4%,89.8%,106%
COc1cnc2c(c1)C(=O)c1c-2n(CCCN2CCNCC2)c(=O)c2cc([N+](=O)[O-])ccc12,-80.7% (active),-80% (active),2.92% (active),-40.7% (active),-93.3% (active),-82.3% (active),-7.99% (active),-82% (active),-86.5% (active),-76.6% (active)
O=C(CN1CCN(c2cc3c(cc2F)c(=O)c(C(=O)O)cn3C2CC2)CC1)Nc1nc(-c2ccccc2)cs1,82.4%,72.7%,69.6%,86.8%,43.8%,64.7%,78.9%,78.8%,36.5%,87.5%
CCOC(=O)C12CCCC1=CC(=O)CC2 (stereo not given),106%,131%,89.1%,99.9%,105%,94.8%,103%,102%,100%,106%
Cc1cc(OCc2ccc(C(F)(F)F)cc2)c2c(c1)C(=O)C=C(NCCN1CCCC1)C2=O,31.2%,9.81% (active),76.4%,79.8%,22.3%,66%,-35.7% (active),86.8%,-52.9% (active),-84.1% (active)
CC/C=C\C[C@H](F)C/C=C1/C(=O)C=C[C@@H]1C/C=C\CCCC(=O)OC,-32.8% (active),-31% (active),61.9%,34%,1.8% (active),12.9%,-81.8% (active),-49.4% (active),-49.7% (active),9.64% (active)
CCOC(=O)c1ccc2c(c1)nc(/C=C/c1ccc(Cl)cc1)n2-c1cc(C(C)(C)C)[nH]n1,35.6%,57.7%,0.573% (active),77.6%,50.5%,62.1%,62.1%,19.1%,39.9%,47.3%
